Assay [1] concerns the target T1, Ephrin type-B receptor 1 (Homo sapiens) (UniProt P54762).
T1 sequence (whole entry): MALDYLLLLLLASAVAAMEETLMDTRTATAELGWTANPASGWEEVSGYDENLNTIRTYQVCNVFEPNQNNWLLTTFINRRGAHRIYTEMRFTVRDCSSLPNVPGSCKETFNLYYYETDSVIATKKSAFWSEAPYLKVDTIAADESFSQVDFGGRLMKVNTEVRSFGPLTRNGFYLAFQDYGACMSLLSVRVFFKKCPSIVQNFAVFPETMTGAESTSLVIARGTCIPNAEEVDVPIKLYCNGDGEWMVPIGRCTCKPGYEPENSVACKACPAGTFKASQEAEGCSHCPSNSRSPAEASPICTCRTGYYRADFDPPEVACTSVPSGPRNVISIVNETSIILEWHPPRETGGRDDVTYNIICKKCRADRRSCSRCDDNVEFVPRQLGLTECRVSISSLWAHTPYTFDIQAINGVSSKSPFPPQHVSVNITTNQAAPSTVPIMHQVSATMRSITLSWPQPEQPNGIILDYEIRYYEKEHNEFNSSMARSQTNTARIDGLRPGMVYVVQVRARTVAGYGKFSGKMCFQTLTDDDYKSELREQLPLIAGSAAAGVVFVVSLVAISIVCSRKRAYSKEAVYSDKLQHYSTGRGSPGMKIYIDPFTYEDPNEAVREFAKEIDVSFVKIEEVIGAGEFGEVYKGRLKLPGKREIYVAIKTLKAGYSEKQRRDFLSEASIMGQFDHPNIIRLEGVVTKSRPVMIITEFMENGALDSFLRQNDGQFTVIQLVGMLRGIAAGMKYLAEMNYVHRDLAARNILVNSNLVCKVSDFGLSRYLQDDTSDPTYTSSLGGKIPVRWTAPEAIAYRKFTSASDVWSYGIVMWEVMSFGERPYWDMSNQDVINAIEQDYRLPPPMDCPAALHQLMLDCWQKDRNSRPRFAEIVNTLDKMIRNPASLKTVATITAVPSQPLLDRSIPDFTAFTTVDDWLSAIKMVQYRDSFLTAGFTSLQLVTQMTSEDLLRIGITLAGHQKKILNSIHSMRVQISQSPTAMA
As to conditions: at 10 µM; call rule not given here.

Assay [2] has as its target T2, Ephrin type-B receptor 2 (Homo sapiens) (UniProt P29323).
T2 sequence (whole entry): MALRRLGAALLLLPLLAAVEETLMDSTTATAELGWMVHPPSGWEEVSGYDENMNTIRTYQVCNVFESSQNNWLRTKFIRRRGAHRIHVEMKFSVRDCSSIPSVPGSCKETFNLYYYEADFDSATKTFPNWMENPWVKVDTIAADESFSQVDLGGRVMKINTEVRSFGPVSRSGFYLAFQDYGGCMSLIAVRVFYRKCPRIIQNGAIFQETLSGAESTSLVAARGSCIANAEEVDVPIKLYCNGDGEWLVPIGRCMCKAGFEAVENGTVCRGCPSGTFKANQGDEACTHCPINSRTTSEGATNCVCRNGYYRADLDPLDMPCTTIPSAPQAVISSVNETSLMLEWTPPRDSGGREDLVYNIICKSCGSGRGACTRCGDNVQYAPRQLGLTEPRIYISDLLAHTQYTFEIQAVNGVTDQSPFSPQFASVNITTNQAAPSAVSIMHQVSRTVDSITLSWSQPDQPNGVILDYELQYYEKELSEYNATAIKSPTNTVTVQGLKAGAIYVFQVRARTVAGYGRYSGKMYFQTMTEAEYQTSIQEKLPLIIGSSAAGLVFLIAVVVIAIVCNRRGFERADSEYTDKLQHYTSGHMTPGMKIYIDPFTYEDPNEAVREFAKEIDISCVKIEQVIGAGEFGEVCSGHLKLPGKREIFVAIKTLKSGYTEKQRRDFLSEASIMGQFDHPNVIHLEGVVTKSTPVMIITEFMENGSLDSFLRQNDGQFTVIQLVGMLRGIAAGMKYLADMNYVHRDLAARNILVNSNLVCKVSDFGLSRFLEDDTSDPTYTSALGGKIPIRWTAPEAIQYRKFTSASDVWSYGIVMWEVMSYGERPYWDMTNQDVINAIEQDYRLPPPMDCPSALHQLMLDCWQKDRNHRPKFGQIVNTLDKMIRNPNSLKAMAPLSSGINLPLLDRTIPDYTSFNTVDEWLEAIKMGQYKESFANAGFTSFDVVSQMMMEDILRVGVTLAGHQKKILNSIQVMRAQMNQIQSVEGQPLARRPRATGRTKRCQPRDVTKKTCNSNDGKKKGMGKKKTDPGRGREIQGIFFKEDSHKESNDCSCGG
As to conditions: at 1 µM.

The target of assay [3] is T2, Ephrin type-B receptor 2 (Homo sapiens). The settings on record: at 10 µM.
Assay [4] addresses T3, Ephrin type-B receptor 3 (Homo sapiens) (UniProt P54753).
T3 sequence (whole entry): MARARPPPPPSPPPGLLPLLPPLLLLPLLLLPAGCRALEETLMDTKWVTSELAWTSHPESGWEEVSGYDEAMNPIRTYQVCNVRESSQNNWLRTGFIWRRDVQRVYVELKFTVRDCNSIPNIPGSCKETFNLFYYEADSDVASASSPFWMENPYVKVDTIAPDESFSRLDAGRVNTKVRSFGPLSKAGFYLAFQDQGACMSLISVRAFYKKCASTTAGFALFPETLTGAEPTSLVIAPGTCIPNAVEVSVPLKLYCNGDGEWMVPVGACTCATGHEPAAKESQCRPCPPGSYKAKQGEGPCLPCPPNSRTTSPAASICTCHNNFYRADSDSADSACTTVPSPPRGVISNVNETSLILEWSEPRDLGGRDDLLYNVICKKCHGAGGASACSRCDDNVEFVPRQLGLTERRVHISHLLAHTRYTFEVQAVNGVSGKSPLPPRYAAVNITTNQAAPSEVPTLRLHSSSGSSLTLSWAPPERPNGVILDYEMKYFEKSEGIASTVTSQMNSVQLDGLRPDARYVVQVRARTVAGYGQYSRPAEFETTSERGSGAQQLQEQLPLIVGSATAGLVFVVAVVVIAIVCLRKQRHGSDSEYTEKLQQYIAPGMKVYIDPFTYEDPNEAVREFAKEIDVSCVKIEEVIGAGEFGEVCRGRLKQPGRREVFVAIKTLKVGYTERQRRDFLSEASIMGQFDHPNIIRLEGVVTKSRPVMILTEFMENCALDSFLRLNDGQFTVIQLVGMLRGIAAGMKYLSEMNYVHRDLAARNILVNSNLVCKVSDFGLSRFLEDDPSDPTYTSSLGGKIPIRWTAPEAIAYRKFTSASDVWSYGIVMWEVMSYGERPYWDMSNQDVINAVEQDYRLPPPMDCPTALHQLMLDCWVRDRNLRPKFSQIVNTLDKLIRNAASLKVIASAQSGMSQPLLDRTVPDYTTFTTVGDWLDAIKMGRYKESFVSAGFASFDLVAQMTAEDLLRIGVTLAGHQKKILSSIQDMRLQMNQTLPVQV
The settings on record: at 1 µM.

Assay [5] deals with T3, Ephrin type-B receptor 3 (Homo sapiens). As to conditions: at 10 µM.
Assay [6] deals with T4, Ephrin type-B receptor 4 (Homo sapiens) (UniProt P54760).
T4 sequence (whole entry): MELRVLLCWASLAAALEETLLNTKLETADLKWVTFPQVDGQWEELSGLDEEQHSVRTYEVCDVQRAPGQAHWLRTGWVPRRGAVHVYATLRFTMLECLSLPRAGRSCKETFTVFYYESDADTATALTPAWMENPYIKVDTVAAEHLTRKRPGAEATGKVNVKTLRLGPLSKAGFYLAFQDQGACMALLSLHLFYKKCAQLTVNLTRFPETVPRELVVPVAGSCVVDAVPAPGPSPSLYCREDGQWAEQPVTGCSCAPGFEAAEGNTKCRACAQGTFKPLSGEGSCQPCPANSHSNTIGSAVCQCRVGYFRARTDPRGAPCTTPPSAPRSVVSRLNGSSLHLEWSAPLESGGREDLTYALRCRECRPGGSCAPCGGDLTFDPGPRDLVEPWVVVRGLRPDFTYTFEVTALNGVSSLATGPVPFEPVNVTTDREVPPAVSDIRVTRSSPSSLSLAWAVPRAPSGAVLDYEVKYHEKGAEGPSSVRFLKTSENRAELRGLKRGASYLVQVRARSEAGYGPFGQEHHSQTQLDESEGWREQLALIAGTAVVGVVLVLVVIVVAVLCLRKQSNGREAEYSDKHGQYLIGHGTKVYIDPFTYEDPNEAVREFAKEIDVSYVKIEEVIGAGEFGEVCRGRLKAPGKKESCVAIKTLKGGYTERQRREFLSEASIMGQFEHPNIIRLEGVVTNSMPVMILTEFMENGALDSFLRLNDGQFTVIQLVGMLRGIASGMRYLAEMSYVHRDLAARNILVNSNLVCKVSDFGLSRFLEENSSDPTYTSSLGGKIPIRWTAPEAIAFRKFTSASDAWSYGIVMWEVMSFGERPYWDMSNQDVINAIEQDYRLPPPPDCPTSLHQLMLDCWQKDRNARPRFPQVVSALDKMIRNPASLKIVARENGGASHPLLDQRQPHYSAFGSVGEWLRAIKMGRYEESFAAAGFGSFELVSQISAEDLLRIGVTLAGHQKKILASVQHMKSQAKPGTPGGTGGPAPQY
As to conditions: at 1 µM.

Assay [7] addresses T4, Ephrin type-B receptor 4 (Homo sapiens). As to conditions: at 10 µM.
Assay [8] has as its target Receptor tyrosine-protein kinase erbB-4 (Homo sapiens) (UniProt Q15303). As to conditions: at 1 µM.
Assay [9] shares this target. The settings on record: at 10 µM.
Assay [10] concerns the target Focal adhesion kinase 1 (Homo sapiens) (UniProt Q05397). As to conditions: at 1 µM.

Sequence of Receptor tyrosine-protein kinase erbB-4 (Homo sapiens) (Q15303 whole entry): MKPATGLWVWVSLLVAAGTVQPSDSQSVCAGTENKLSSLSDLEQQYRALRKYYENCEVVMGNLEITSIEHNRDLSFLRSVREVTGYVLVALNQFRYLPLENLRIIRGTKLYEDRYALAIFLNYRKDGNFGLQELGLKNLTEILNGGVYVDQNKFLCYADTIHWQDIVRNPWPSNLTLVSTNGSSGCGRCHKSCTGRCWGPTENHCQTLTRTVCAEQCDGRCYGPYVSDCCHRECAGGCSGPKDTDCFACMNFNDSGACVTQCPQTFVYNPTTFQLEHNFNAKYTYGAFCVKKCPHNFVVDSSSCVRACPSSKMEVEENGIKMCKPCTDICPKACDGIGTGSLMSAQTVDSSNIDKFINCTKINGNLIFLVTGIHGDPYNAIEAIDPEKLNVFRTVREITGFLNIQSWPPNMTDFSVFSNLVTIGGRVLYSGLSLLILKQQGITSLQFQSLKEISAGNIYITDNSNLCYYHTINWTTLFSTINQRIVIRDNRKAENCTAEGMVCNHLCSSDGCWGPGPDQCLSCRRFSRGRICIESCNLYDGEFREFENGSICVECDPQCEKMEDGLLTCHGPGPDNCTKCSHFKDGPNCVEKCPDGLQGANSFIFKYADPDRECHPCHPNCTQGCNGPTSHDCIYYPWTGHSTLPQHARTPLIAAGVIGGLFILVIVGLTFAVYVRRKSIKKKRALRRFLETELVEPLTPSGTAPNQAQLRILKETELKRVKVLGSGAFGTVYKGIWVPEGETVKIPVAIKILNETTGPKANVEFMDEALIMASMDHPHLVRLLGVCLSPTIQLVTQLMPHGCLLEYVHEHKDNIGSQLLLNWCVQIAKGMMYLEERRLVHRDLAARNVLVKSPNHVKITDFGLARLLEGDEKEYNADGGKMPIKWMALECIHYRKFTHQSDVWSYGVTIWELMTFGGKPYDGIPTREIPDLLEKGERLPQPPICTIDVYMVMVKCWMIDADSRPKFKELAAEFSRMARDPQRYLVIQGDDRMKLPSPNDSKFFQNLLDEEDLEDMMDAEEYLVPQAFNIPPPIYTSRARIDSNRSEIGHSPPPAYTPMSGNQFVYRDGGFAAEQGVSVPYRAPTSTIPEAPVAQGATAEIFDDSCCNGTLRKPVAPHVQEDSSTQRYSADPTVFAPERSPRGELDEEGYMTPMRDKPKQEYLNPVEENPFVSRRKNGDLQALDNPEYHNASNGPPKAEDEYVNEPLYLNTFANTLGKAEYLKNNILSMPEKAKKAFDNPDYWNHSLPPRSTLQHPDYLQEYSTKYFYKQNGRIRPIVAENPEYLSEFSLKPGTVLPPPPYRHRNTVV
Sequence of Focal adhesion kinase 1 (Homo sapiens) (Q05397 2-1052 limits assumed): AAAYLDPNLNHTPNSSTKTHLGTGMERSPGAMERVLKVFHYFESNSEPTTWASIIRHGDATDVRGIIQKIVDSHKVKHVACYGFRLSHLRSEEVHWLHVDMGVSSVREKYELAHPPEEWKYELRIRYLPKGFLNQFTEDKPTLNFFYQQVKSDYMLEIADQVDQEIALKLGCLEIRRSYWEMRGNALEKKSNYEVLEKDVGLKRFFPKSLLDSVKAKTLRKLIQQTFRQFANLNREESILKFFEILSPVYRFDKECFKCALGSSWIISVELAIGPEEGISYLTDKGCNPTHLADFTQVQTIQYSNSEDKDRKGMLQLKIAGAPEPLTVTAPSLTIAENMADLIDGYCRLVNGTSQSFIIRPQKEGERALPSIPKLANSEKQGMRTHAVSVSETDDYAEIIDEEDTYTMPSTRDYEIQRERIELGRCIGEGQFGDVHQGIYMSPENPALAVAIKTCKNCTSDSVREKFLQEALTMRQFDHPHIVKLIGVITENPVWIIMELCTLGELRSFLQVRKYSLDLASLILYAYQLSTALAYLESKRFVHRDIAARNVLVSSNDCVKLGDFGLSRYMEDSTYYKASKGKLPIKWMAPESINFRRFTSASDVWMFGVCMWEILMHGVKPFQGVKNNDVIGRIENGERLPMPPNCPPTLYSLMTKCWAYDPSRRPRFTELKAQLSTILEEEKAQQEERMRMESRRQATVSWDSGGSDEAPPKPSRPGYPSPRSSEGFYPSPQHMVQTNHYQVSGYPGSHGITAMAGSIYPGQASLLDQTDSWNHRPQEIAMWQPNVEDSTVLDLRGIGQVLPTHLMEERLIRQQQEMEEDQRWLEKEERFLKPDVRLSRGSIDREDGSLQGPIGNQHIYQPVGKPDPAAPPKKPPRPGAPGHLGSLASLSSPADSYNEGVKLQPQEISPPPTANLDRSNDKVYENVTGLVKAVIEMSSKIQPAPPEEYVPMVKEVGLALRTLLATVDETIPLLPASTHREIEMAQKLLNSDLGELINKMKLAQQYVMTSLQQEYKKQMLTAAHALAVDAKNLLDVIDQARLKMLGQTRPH

By residual activity is commonly meant the signal under treatment as a percentage of the control signal. For `COc1cccc(-c2cc(=O)c3ccccc3o2)c1N`, the residual activity was 100% in [1]; 118% in [2]; 132% in assay [3]; 107% (inactive) in assay [4]; 112% in [5]; 94% in assay [6]. In addition, the residual activity turned out to be 109% in [7], 90% in assay [8], 93% in [9] and 115% in [10].

The values are drawn from ChEMBL document CHEMBL2218924, “A broad activity screen in support of a chemogenomic map for kinase signalling research and drug discovery” (Biochem J, 2013).
